# Results published in the supplement of paper PMC7411640.
# Counter-ions that a name gives are not always drawn.
# Tested on: MDA-MB-468
# Experiment: phospho-S6 immunofluorescence (DAPI-normalised), per-plate z-score; higher = higher phospho-S6 signal (less pathway suppression)
# Settings: 24 h
# Procedure: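 GPCR-targeted compound library (MedChemExpress HY-L006) tested on MDA-MB-468 PTEN-null TNBC cells in 384-well plates at 0.1, 1 or 10 uM, combined with vehicle, GDC0941 450 nM or lapatinib 1 uM, for 24 h. Phospho-S6 (S240/244) immunofluorescence normalised to DAPI and expressed as a per-plate z-score; values are the mean of biological triplicates.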
SMILES,phospho-S6 immunofluorescence (z-score) (co-treatment: GDC0941 450 nM),phospho-S6 immunofluorescence (z-score) (co-treatment: lapatinib 1 uM),phospho-S6 immunofluorescence (z-score) (co-treatment: vehicle)
Cc1noc(NS(=O)(=O)c2ccc(N)cc2)c1C [Sulfisoxazole] (compound 10 µM),1.15,-0.03,0.55
CS(=O)(=O)c1cc(F)cc2c3c(n(Cc4ccc(Cl)cc4)c12)[C@@H](CC(=O)O)CC3 [Laropiprant] (compound 10 µM),0.48,0.81,0.75
COC(c1ccccc1)(c1ccccc1)[C@H](Oc1nc(C)cc(C)n1)C(=O)O [Ambrisentan] (compound 10 µM),1.18,0.5,-0.07
CCCCc1nc(C)c(CC(=S)N(C)C)c(=O)n1Cc1ccc(-c2ccccc2-c2nnn[nH]2)cc1 [Fimasartan] (compound 10 µM),0.34,1.66,-0.04
CC(C)C[C@H](NC(=O)[C@H](CC(C)C)NC(=O)[C@H](Cc1ccccc1)NC(=O)[C@@H](N)CO)C(=O)N[C@@H](CCCN=C(N)N)C(=O)N[C@@H](CC(N)=O)C(=O)O (compound 10 µM),-1.01,-0.25,0.03
CN(C)CCN1C(=O)c2cccc3cc(NC(N)=O)cc(c23)C1=O (compound 10 µM),1.29,7.09,0.12
CC(C)(C)C1CCC(N(Cc2ccc(C(=O)NCCC(=O)O)cc2)C(=O)Nc2ccc(OC(F)(F)F)cc2)CC1 (centres undefined) (compound 10 µM),-3.4,-4.75,-1.64
CCN(CC)CCNC(=O)c1cc(Cl)c(N)cc1OC [Metoclopramide] (compound 10 µM),-0.3,0.63,-0.11
CC1=C(C)C(=O)C(C(CCCCCC(=O)O)c2ccccc2)=C(C)C1=O (centres undefined) [Seratrodast] (compound 10 µM),1.01,1.15,0.08
OC(CNCC(O)C1CCc2cc(F)ccc2O1)C1CCc2cc(F)ccc2O1 (centres undefined) [Nebivolol (hydrochloride)] (compound 10 µM),-2.5,-3.76,-2.22
c1ccc(NCc2ccc(CNc3ccccn3)cc2)nc1 (compound 10 µM),0.88,-0.48,0.72
CCCc1c2oc(C(=O)O)cc(=O)c2cc2c(=O)cc(C(=O)O)n(CC)c12 [Nedocromil] (compound 10 µM),-0.69,-0.48,-1.01
Cc1cc(NC(=O)NCCN2CCC(O)(Cc3ccccc3)CC2)c2ccccc2n1 [Palosuran] (compound 10 µM),-1.78,-2.21,-0.2
CN(C)CCSSCCNC(=O)C1CCN(C(=O)CSc2ccc(Cl)cc2)CC1 [6H05 (trifluoroacetate)] (compound 10 µM),-1.17,2.33,-0.23
C[C@H](CCC(=O)O)[C@H]1CC[C@H]2[C@@H]3CC[C@@H]4C[C@H](O)CC[C@]4(C)[C@H]3C[C@H](O)[C@]12C [Deoxycholic acid] (compound 10 µM),0.02,0.6,-0.17
CCOc1nc2cccc(C(=O)O)c2n1Cc1ccc(-c2ccccc2-c2noc(=O)[nH]2)cc1 [Azilsartan] (compound 10 µM),-0.76,0.26,-0.54
C[N+]1(C)CCC(=C(c2ccccc2)c2ccccc2)CC1 [Diphenmanil (methylsulfate)] (compound 10 µM),0.46,0.06,0.8
OCCNC1CCCc2c1[nH]c1ccc(-c3ccccc3)cc21 (centres undefined) (compound 10 µM),-5.16,-8.66,-9.39
CCN(Cc1ccncc1)C(=O)C(CO)c1ccccc1 (centres undefined) [Tropicamide] (compound 10 µM),0.17,1.42,-0.17
COc1ccc(/C=C/C(=O)Nc2ccccc2C(=O)O)cc1OC [Tranilast] (compound 10 µM),1.77,-0.19,0.33
CCCCC1=NC2(CCCC2)C(=O)N1Cc1ccc(-c2ccccc2-c2nnn[nH]2)cc1 [Irbesartan] (compound 10 µM),0.03,0.13,0.09
c1ccc2c(CC3=NCCN3)cccc2c1 [Naphazoline (hydrochloride)] (compound 10 µM),-0.78,0.03,0.05
CC(C)COc1ccc(CNC(=O)N(Cc2ccc(F)cc2)C2CCN(C)CC2)cc1 [Pimavanserin] (compound 10 µM),-2.66,-2.95,-2.1
O=C(NCC(=O)N1CC[C@H](N[C@H]2CC[C@@](O)(c3ccc(-c4ncccn4)cn3)CC2)C1)c1cccc(C(F)(F)F)c1 (compound 10 µM),-0.86,-0.77,0.76
CCOCCn1c(C2CCN(CCc3ccc(C(C)(C)C(=O)O)cc3)CC2)nc2ccccc21 [Bilastine] (compound 10 µM),0.51,0.94,-0.28
Nc1nc(CC(=O)Nc2ccc(CCNC[C@H](O)c3ccccc3)cc2)cs1 [Mirabegron] (compound 10 µM),0.91,1.75,0.56
CC(C)NCC(O)c1ccc(O)c(O)c1 (centres undefined) [Isoprenaline (hydrochloride)] (compound 10 µM),0.63,2.74,1.65

SMILES,phospho-S6 immunofluorescence (z-score) (co-treatment: GDC0941 450 nM),phospho-S6 immunofluorescence (z-score) (co-treatment: lapatinib 1 uM),phospho-S6 immunofluorescence (z-score) (co-treatment: vehicle)
CNc1nc(NCc2ccc(NS(C)(=O)=O)cc2Cl)cc(-c2ccccn2)n1 (compound 10 µM),-3.45,-5.07,-4.83
CN(C)CCCN1c2ccccc2Sc2ccc(Cl)cc21 [Chlorpromazine (hydrochloride)] (compound 10 µM),0.58,-1.09,3.4
O=C(C[S+]([O-])Cc1ccco1)NC/C=C\COc1cc(CN2CCCCC2)ccn1 (centres undefined) [Lafutidine] (compound 10 µM),-0.67,0.02,-0.32
O=C(CCCN1CCN(c2ccccn2)CC1)c1ccc(F)cc1 [Azaperone] (compound 10 µM),0.08,0.77,0.8
Cc1nccn1CCC(C(N)=O)(c1ccccc1)c1ccccc1 [Imidafenacin] (compound 10 µM),-0.05,0.38,0.28
OC[C@H]1O[C@@H](n2cnc3c(N[C@@H]4CCc5ccccc54)ncnc32)[C@H](O)[C@@H]1O (compound 10 µM),1.19,0.89,1.18
CN1CCC(=C2c3ccccc3CCn3c(C=O)cnc32)CC1 [Alcaftadine] (compound 10 µM),-0.88,1.09,-0.66
COC(=O)N(C)c1c(N)nc(-c2nn(Cc3ccccc3F)c3ncccc23)nc1N [Riociguat] (compound 10 µM),-0.84,0.03,-0.56
COCCCN1CCC(NC(=O)c2cc(Cl)c(N)c3c2OCC3)CC1 [Prucalopride] (compound 10 µM),0.54,0,0.17
Cn1c(=O)c2nc[nH]c2n(C)c1=O [Theophylline] (compound 10 µM),0.11,0.16,0.71
NCCc1ccc(O)c(O)c1 [Dopamine (hydrochloride)] (compound 10 µM),0.84,0.53,0.15
CN(C)CCCN1c2ccccc2CCc2ccc(Cl)cc21 [Clomipramine (hydrochloride)] (compound 10 µM),-1.98,-3.26,-1.14
CCOc1cc(N)c(Cl)cc1C(=O)NCC1CN(Cc2ccc(F)cc2)CCO1 (centres undefined) [Mosapride (citrate)] (compound 10 µM),0.76,0.46,0.79
COc1cc2nc(C3CC3)nc(N3CCN(c4ccccc4OC)CC3)c2cc1OC (compound 10 µM),-1.77,-0.08,0.05
CC(C)NC[C@H](O)COc1ccc(CCOCC2CC2)cc1 [Levobetaxolol (hydrochloride)] (compound 10 µM),-0.39,-0.2,-0.19
Cc1ccc(Sc2ccccc2N2CCNCC2)c(C)c1 [Vortioxetine] (compound 10 µM),-5.05,-7.7,-6.93
CN(C)CCOC(C)(c1ccccc1)c1ccc(Cl)cc1 (centres undefined) [Chlorphenoxamine] (compound 10 µM),-4.26,-7.36,-4.5
O=C1NCCN1CCN1CCC(c2cn(-c3ccc(F)cc3)c3ccc(Cl)cc23)CC1 [Sertindole] (compound 10 µM),-4.7,-6.25,-4.35
C(=C\c1ccccc1)/CN1CCN(C(c2ccccc2)c2ccccc2)CC1 [Cinnarizine] (compound 10 µM),0.86,0.22,1.3
COc1ccc(CC(C)NCC(O)c2ccc(O)c(NC=O)c2)cc1 (centres undefined) [Formoterol (Fumarate)] (compound 10 µM),1.08,0.77,0.16
CCc1cc(-c2noc(-c3cc(OC)nc(C4CCCC4)c3)n2)cc(C)c1OC[C@@H](O)CO [Cenerimod] (compound 10 µM),-3.08,-4.72,-4.14
CC(C)Cc1ccc([C@@H](C)C(=O)NS(C)(=O)=O)cc1 [Reparixin (L-lysine salt)] (compound 10 µM),-1.6,-1.46,-0.67
C[C@@H]1CCCN1CCc1cc2cc(-c3ccc(C#N)cc3)ccc2o1 (compound 10 µM),-3.3,-4.56,-0.97
C[C@]12CCC(=O)C=C1CC[C@@H]1[C@@H]2[C@@H](O)C[C@@]2(C)[C@H]1CC[C@]2(O)C(=O)CO [Hydrocortisone] (compound 10 µM),-4.8,-4.13,-2.96
CNS(=O)(=O)CCc1ccc2[nH]cc(C3CCN(C)CC3)c2c1 [Naratriptan (hydrochloride)] (compound 10 µM),-0.23,0.4,0.18
CN(C)CCC(c1ccc(Br)cc1)c1ccccn1 (centres undefined) [Brompheniramine (maleate)] (compound 10 µM),0.58,-0.17,0.3
